The results in this text go back to PubChem BioAssay (EPA / NIEHS).

Read-out in assay [1]: X-box binding protein 1 (XBP1), XBP1 (gene 7494)
As to the kind of experiment: LTEA_HepaRG_XBP1: Life Technologies and Expression Analysis (LTEA) Assay for X-box binding protein 1 (XBP1) using HepaRG (AID 2283540; active = hit-call score of the fitted dose curve at least 0.9, where 1 is the maximum; inactive = score below 0.9). The conditions noted are these: mRNA level, 48 h; actives raise or lower the signal. The gist of the method:
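Differentiated human HepaRG cells in serum-free induction medium were exposed in duplicate for 48 h to eight half-log concentrations up to 100 uM in 0.5% DMSO. XBP1 mRNA was quantified by qRT-PCR, normalised to ACTB, GAPDH and POLR2A, with bidirectional fitting against DMSO.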

A short description of assay [2]: LTEA_HepaRG_LDH_cytotoxicity: Cytotoxicity Assessment in the Life Technologies and Expression Analysis (LTEA) Assay (AID 2283563).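 For AC50: LDH activity released into spent culture medium as a marker of cell death.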 The gist of the method: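 Differentiated human HepaRG cells, plated 48 h beforehand, were switched to serum-free induction medium and exposed for 48 h to eight half-log concentrations (top 100 uM) in 0.5% DMSO. LDH was measured in spent medium; activity was fitted relative to DMSO vehicle.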

A short description of assay [3]: TOX21_p53_BLA_p2_viability: Viability Assessment in the Tox21 HCT-116 p53 Agonism Beta-lactamase Assay, Phase 2 (AID 2283591).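 Note: compound exposure lasted 16 h at 37 °C; actives lower the ATP signal meaning cytotoxicity.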 The gist of the method:
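HCT-116 p53-bla cells (4000/well) rested 5 h at 37C, then received compounds in DMSO (217-fold dilution) for 16 h at 37C, 5% CO2. After the CCF4 read, CellTiter-Glo was added; ATP luminescence was read after 30 min at room temperature.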

In assay [4] the target is Cellular tumor antigen p53 (Homo sapiens) (UniProt P04637). Nature of the assay: TOX21_p53_BLA_p2_ratio: Tox21 HCT-116 p53 Agonism Beta-lactamase Assay, Ratio, Phase 2 (AID 2283592). The method in brief: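 HCT116 cells carrying a p53-responsive beta-lactamase reporter were plated, incubated 5 h at 37C, then dosed with compounds in DMSO (217-fold dilution) for 16 h. CCF4-AM substrate was added for 2 h at room temperature; the 460/530 nm emission ratio gave gain-of-signal activity relative to DMSO.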
Cellular tumor antigen p53 (Homo sapiens), sequence (P04637 whole entry, looked up): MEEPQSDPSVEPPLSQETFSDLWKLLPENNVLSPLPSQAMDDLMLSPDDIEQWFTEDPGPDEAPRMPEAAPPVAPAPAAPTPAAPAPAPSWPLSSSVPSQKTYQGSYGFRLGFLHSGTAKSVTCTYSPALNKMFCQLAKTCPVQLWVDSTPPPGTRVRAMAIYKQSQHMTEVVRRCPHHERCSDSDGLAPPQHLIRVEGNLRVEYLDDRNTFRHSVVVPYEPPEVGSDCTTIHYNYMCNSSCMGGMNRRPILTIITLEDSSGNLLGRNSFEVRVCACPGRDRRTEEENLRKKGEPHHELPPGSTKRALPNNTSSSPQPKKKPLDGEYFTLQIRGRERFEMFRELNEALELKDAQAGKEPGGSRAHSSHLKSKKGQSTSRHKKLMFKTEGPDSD

The nature of assay [5]: TOX21_p53_BLA_p3_viability: Viability Assessment in the Tox21 HCT-116 p53 Agonism Beta-lactamase Assay, Phase 3 (AID 2283593).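 Note: cells exposed to compound for 16 h before reading.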 The gist of the method: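 HCT-116 cells (4000/well) rested 5 h at 37C, then got DMSO compounds by pin tool (217-fold dilution) for 16 h at 37C, 5% CO2. After the bla read, CellTiter-Glo was added and luminescence read at 30 min, room temperature.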

The target of assay [6] is Cellular tumor antigen p53 (Homo sapiens) (UniProt P04637). As to the kind of experiment: TOX21_p53_BLA_p3_ratio: Tox21 HCT-116 p53 Agonism Beta-lactamase Assay, Ratio, Phase 3 (AID 2283596). The method in brief:
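HCT116 p53-bla cells (4000/well) given compound in DMSO (217-fold dilution) after 5 h, incubated 16 h at 37C. CCF4-AM substrate 2 h at room temperature; 460/530 nm emission ratio, gain fitted against DMSO.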

Assay [7] in a line: TOX21_p53_BLA_p4_viability: Viability Assessment in the Tox21 HCT-116 p53 Agonism Beta-lactamase Assay, Phase 4 (AID 2283597).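 Note: hits lower the luminescence signal meaning cytotoxicity.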 The gist of the method:
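HCT116 p53-bla cells (4000/well) rested 5 h at 37C, then received compounds in DMSO (217-fold dilution) for 16 h at 37C, 5% CO2. CellTiter-Glo was added after the CCF4-AM read, and luminescence was read after 30 min at room temperature.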

In assay [8] the target is Cellular tumor antigen p53 (Homo sapiens) (UniProt P04637). Nature of the assay: TOX21_p53_BLA_p5_ratio: Tox21 HCT-116 p53 Agonism Beta-lactamase Assay, Ratio, Phase 5 (AID 2283599). The method in brief:
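HCT-116 cells carrying a p53-inducible beta-lactamase reporter were seeded at 4000 cells/well and dosed after 5 h with compound in DMSO (217-fold dilution). After 16 h at 37C, CCF4-AM substrate was added for 2 h, and the 460/530 nm emission ratio was scored as gain-of-signal versus DMSO.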

The nature of assay [9]: TOX21_p53_BLA_p5_viability: Viability Assessment in the Tox21 HCT-116 p53 Agonism Beta-lactamase Assay, Phase 5 (AID 2283600). The method in brief: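 Cells were plated at 4000/well, rested 5 h at 37C, then given compounds in DMSO (217-fold dilution) for 16 h at 37C, 5% CO2. Following the CCF4-AM beta-lactamase read, CellTiter-Glo was added and luminescence was read after 30 min at room temperature.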

Assay [10] addresses Cellular tumor antigen p53 (Homo sapiens) (UniProt P04637). As to the kind of experiment: TOX21_p53_BLA_p4_ratio: Tox21 HCT-116 p53 Agonism Beta-lactamase Assay, Ratio, Phase 4 (AID 2283601). The method in brief: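 HCT116 cells carrying an inducible beta-lactamase reporter were plated at 4000 cells/well, rested 5 h, then exposed to compounds in DMSO (217-fold dilution) for 16 h at 37C. CCF4-AM substrate was loaded 2 h at room temperature; 460/530 nm emission ratio scored gain-of-signal versus DMSO.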

Assay [11] can be described thus: Tanguay_ZF_120hpf_YSE_legacy: (Legacy) Oregon State University Tanguay Lab 120 Hour Post-fertilization zebrafish Assay for Yolk Sac Edema (AID 2283634).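 For AC50: actives raise the incidence of yolk sac edema above the DMSO baseline.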 The method in brief:
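Tropical 5D wild-type embryos, dechorionated with pronase at 4 hpf, were exposed singly from 6 hpf to 120 hpf under static, sealed, dark conditions at 28C with 0.64% DMSO final. Yolk sac edema was scored present/absent by brightfield microscopy.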

Assay [12] can be described thus: Tanguay_ZF_120hpf_AXIS_legacy: (Legacy) Oregon State University Tanguay Lab 120 Hour Post-fertilization zebrafish Assay for Body Axis Malformation (AID 2283635).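 For AC50: potency for an increased fraction of larvae scored with body axis malformation.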 The method in brief:
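Tropical 5D wild-type zebrafish embryos, dechorionated with pronase at 4 hpf, were placed singly in wells at 6 hpf and exposed statically to test chemical (0.64% DMSO final) at 28C until 120 hpf, then scored by brightfield for body axis defects.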

Assay [13] can be described thus: Tanguay_ZF_120hpf_JAW_legacy: (Legacy) Oregon State University Tanguay Lab 120 Hour Post-fertilization zebrafish Assay for Jaw Malformation (AID 2283638).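 For AC50: active means more embryos with jaw malformation than DMSO controls.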 The gist of the method:
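Tropical 5D wild-type embryos, dechorionated with pronase at 4 hpf, were placed singly per well at 6 hpf and statically exposed at 28C until 120 hpf (0.64% DMSO final). Jaw malformation scored as present/absent by brightfield microscopy at 120 hpf, analyzed relative to DMSO.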

A short description of assay [14]: Tanguay_ZF_120hpf_OTIC_legacy: (Legacy) Oregon State University Tanguay Lab 120 Hour Post-fertilization zebrafish Assay for Otic Vesicle Malformation (AID 2283639). The method in brief: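 Embryos from 5D wild-type adults exposed in plates; DMSO 0.64% v/v final. Sealed, light-protected, 28C, static to 120 hpf. Otic vesicle malformation recorded as binary endpoint; gain-of-signal fitted vs DMSO.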

The nature of assay [15]: Tanguay_ZF_120hpf_PE_legacy: (Legacy) Oregon State University Tanguay Lab 120 Hour Post-fertilization zebrafish Assay for Pericardial Edema (AID 2283640).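 For AC50: potency for increased incidence of pericardial edema versus DMSO baseline.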 The method in brief:
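Tropical 5D wild-type zebrafish embryos were exposed statically to 120 hpf at 28C, sealed and foil-covered, in 0.64% DMSO final. Pericardial edema was scored present/absent by brightfield microscopy; dead embryos were not scored.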

The nature of assay [16]: Tanguay_ZF_120hpf_BRAI_legacy: (Legacy) Oregon State University Tanguay Lab 120 Hour Post-fertilization zebrafish Assay for Brain Malformation (AID 2283641). The gist of the method: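 Tropical 5D wild-type zebrafish embryos were exposed statically in sealed, foil-covered plates at 28C until 120 hpf, with 0.64% (vol/vol) final DMSO. Brain malformation was scored present/absent by brightfield microscopy, relative to DMSO baseline.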

Assay [17] in a line: ATG_XTT_Cytotoxicity: Cytotoxicity Assessment in the Attagene TRANS-FACTORIAL HepG2 Assay (AID 2283584). The method in brief: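 HepG2 human liver cells, transiently transfected with multiple GAL4-UAS reporter units, were dosed and read at 24 h by XTT as cell number. Loss of signal was fitted relative to DMSO negative control baseline.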
A short description of assay [18]: Tanguay_ZF_120hpf_MORT_legacy: (Legacy) Oregon State University Tanguay Lab 120 Hour Post-fertilization zebrafish Assay for Mortality (AID 2283633). The gist of the method: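 Dechorionated Tropical 5D wild-type zebrafish embryos, one per well from 6 hpf, were statically exposed at 28C in the dark until 120 hpf (0.64% DMSO final). Mortality was scored as present/absent by brightfield microscopy, fitted positively versus DMSO.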

Assay [19] is described as follows: Tanguay_ZF_120hpf_EYE_legacy: (Legacy) Oregon State University Tanguay Lab 120 Hour Post-fertilization zebrafish Assay for Eye Malformation (AID 2283636).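 Note: binary presence or absence of eye malformation scored by brightfield in 120 hpf larvae.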 The method in brief: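 Dechorionated wild-type Tropical 5D zebrafish embryos were exposed statically from 6 hpf, one per well, to 120 hpf at 28C in sealed, foil-covered plates with 0.64% DMSO. Eye malformation was scored present/absent by brightfield microscopy against DMSO controls.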

Assay [20] is described as follows: Tanguay_ZF_120hpf_SNOU_legacy: (Legacy) Oregon State University Tanguay Lab 120 Hour Post-fertilization zebrafish Assay for Snout Malformation (AID 2283637). The gist of the method: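 Tropical 5D wild-type zebrafish embryos, dechorionated with pronase at 4 hpf, were exposed singly from 6 hpf to 120 hpf statically at 28C in 0.64% DMSO. Snout malformation was scored present/absent by brightfield microscopy, fitted against DMSO.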

“And” between values parts separate entries of the source, which are not always exact repeats. Equal entries are not always repeated. Records with an inconclusive call do not appear. A structure can be active in one record and inactive in another. The source made the active and inactive calls. Rule for the calls, unless noted: active = hit-call score of the fitted dose curve at least 0.9, where 1 is the maximum; inconclusive = response in the unintended direction; inactive = score below 0.9.

In the case of `CC/C(=C(/CC)c1ccc(O)cc1)c1ccc(O)cc1`, the AC50 is 89.9 µM (active) in [1]; 89.2 µM (active) in [2]; 62 µM (active) and 73.4 µM (active) in [3]; 3.29 µM (active) and 5.64 µM (active) in assay [4]; 11.8 µM (active) and 14 µM (active) in assay [6]; 46 µM (active) in assay [7]. The AC50 in assay [8] is 17.3 µM (active) and 4.28 µM (active); in assay [9] it was 75.1 µM (active); in assay [10] it was 38.3 µM (active) and 8.57 µM (active). Further, the result in assay [5], in assay [7], in [9], in assay [11], in assay [12] and in [13] was inactive. The result in [14], in assay [15] and in [16] was inactive.

Turning to `Cc1cn([C@H]2C[C@H](N=[N+]=[N-])[C@@H](CO)O2)c(=O)[nH]c1=O`, the compound was called inactive in assay [1], in assay [2], in assay [17], in [3], in [4] and in assay [5]. In addition, the result in assay [6], in [7], in assay [8], in assay [9], in assay [10] and in assay [18] was inactive. Besides, the compound was called inactive in assay [11], in assay [12], in assay [19], in assay [13], in assay [14] and in [15].

As for `CCCCOC(=O)c1ccc(O)cc1`, the compound was called inactive in assay [1], in assay [2], in [3], in assay [4], in [5] and in assay [6]. Moreover, the compound was called inactive in [7], in [8], in [9] and in assay [10]. Moreover, the AC50 is 51.7 µM (active) in assay [11]; 45.1 µM (active) in assay [12]; 41.1 µM (active) in assay [19]; 29.5 µM (active) in assay [13]; 46.5 µM (active) in assay [14]; 35.5 µM (active) in assay [15]. For the same compound, the AC50 in assay [16] is 11.1 µM (active).

Consider `O=CCCCC=O`, for which the outcome in assay [1], in assay [2], in [17], in [3], in [4] and in assay [5] was inactive. Further, the call in [7], in assay [8], in [9], in assay [10], in assay [11] and in assay [12] was inactive. Also, the result in [19], in [20], in [13], in assay [14], in assay [15] and in [16] was inactive. Besides, the AC50 in [5] is 83.5 µM (active) and 84.6 µM (active); in assay [6] it was 69.9 µM (active) and 37 µM (active).

Turning to `CN(C)C(=O)C1(N2CCCCC2)CCN(CC[C@@]2(c3ccc(Cl)c(Cl)c3)CN(C(=O)c3ccccc3)CCO2)CC1`, the result in assay [1], in assay [11], in assay [12], in [19], in assay [13] and in [14] was inactive. Besides, the call in assay [15] and in assay [16] was inactive. The AC50 in assay [2] was 20 µM (active); in assay [3] it was 37.8 µM (active); in assay [4] it was 70.9 µM (active); in assay [5] it was 70.5 µM (active); in [6], 82.3 µM (active); in assay [7], 34 µM (active). In addition, the results for the AC50 in assay [8], in assay [9] and in assay [10] were 82 µM (active), 74.6 µM (active) and 48.5 µM (active), respectively.

The term AC50 denotes the concentration giving half of the maximal activity seen.
